# A selection: hits, their analogues and other compounds. The true share with any hit is near 5.4%.
# HPGD inh: HPGD (human) dehydrogenase inhibition; P15428; purified HPGD, NADH fluorescence kinetic, PGE2 substrate; Potency, µM, for inactives: top-dose activity change, negative = inhibition, actives largely listed as inhibitors; hit rate 4.3% among 150,000; active = well fitted inhibition curve with a large enough effect, not every such curve was filed as active; inconclusive = small, poorly fitted or top-dose-only effect, or another doubt; inactive = no such curve, though single readings can be large or run the other way; also: potency is read from the fitted curve at half-maximal effect
# Target sequence (P15428 whole entry, looked up): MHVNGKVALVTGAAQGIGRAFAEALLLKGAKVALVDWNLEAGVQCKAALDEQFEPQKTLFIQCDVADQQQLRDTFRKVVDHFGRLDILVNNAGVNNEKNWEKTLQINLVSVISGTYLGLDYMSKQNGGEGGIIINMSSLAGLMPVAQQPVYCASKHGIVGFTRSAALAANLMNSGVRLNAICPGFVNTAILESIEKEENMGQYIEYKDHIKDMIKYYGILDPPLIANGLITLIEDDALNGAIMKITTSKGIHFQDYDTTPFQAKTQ
#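 20 nM HPGD preincubated 15 min at room temperature with compound in 50 mM Tris-HCl pH 8, 0.01% Tween 20. Started with 1 mM NAD+ and 30 uM prostaglandin E2; NADH fluorescence (360/450 nm) read 5 times over 30-s intervals, last minus first.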
# PNC inhibitor: blocks assembly of the perinucleolar compartment | PC3M PTB-GFP, PNC prevalence imaging, 16 h; hits give low values | activity change (PNC), negative = inhibition, % at 10 µM | hit rate 3.1% among 140,000 | AID 2417;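 active = readout at or below -70, meaning at least 70% loss of cells showing the perinucleolar compartment, a nuclear body marking cancer cells; inconclusive = readout between -30 and a set limit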;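 also: plate controls were DMSO wells for no effect and camptothecin positive control wells for full effect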
#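 Compounds are pinned in duplicate onto adhered PC3M cells stably expressing GFP-tagged PTB and incubated 16 h at 37 C. Cells are then fixed, nuclei stained with Hoechst, and PNC-positive cells counted.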
# 15-hLO-2 inh: 15-hLO-2 (ALOX15B) enzyme inhibition; O15296; purified 15hLO-2, xylenol orange hydroperoxide absorbance; Potency, µM (series often up to 57.1 µM), for the others: at the highest dose activity change, negative = inhibition, actives largely listed as inhibitors; hit rate 0.56% among 110,000; AID 881; also: potency is read from the fitted curve at half-maximal effect; nearly all actives have a fitted effect of over 60% in size
#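 Purified human 15hLO-2 (50 nM final) preincubated with compounds 15 min at room temperature in 25 mM Hepes pH 7.5, 0.01% Triton X-100, then 45 uM arachidonic acid added for 90 min; hydroperoxide detected via ferrous/xylenol orange, 573/405 nm absorbance ratio.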
# ALOX12 inhib: 12-hLO (ALOX12) enzyme inhibition; P18054; hit rate 0.12% among 150,000; Potency, µM (highest dose often 57.1 µM), for the others: top-dose activity change, negative = inhibition, actives largely listed as inhibitors; AID 1452; purified 12-hLO, xylenol orange hydroperoxide absorbance; also: potency is read from the fitted curve at half-maximal effect; nearly all actives have a fitted effect of over 55% in size
#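 Hydroperoxide formation by human 12-lipoxygenase from 40 uM arachidonic acid was followed colorimetrically via ferric-xylenol orange complex, using the 573/405 nm absorbance ratio. Enzyme concentration was 150 nM, with 30 min reaction at room temperature.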
# IMPase Li inh: membrane-permeable IMPase blocker, potentiated with lithium; CHO-M1 cells, IP1 TR-FRET (IP-One), carbachol + lithium; Potency, µM (highest dose often 59.4 µM), for the others: top-dose activity, negative = IMPase inhibition, most hits filed as inhibitors; hit rate 0.35% among 210,000; AID 1457;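 also: IP1 builds up when IMPase is blocked and the TR-FRET signal falls; potency is read from the fitted curve at half-maximal effect; plate controls were basal vehicle for no effect and high inhibitor control for full effect; nearly all actives have a fitted effect of over 50% in size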
#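 CHO cells stably expressing M1 receptor (2000/well) were cultured 16–30 h, then exposed to compounds with a small lithium addition for 30 min at 37C. IP1 was measured by TR-FRET competition; AC50 from Hill fits.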
# IMPase cell inh: membrane-permeable compound that blocks inositol monophosphatase | P97697 | CHO-M1 cells, IP1 accumulation, HTRF TR-FRET ratio | inhibition (IP1 accumulation), % at 46.1 µM | 120,000 tested, under 10 active | AID 901; active = well fitted curve in the direction sought with a large enough effect in the signal ratio, not every such curve was filed as active; inconclusive = small, poorly fitted or top-dose-only effect, or a change in a side signal; inactive = no such curve, though single readings can be large or run the other way; the % refers to the signal ratio;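 also: cells stimulated with carbachol in lithium chloride buffer; plate controls were DMSO basal wells for no effect and reference inhibitor wells for full effect; higher means more IMPase inhibition seen as more IP1 and lower FRET ratio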
# Target sequence (P97697 whole entry, looked up): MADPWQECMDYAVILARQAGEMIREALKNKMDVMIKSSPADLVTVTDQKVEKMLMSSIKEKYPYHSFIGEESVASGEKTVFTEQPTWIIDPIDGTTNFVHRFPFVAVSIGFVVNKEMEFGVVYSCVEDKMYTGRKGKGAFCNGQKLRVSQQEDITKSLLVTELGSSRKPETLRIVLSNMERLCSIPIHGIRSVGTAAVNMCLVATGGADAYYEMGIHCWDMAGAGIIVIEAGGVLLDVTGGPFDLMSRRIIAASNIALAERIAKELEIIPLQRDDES
#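 Seeded CHO-M1 cells were dosed with compound at up to 46 uM, stimulated with carbachol for 30 min, then lysed in IP-One detection reagents. Higher IP1 lowers the TR-FRET signal.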
# * marks the source's active call; other numbers are inactive results; ? = inconclusive; . = not tested or not shown; ! = not confirmed by another sample; [ ] = remark or other dose. Unless noted, calls follow the shape of the dose curve; as a rule, active = well fitted curve in the direction sought with a large enough effect; inconclusive = small, poorly fitted or top-dose-only effect, or another doubt; inactive = no such curve, though single readings can be large; an effect the other way counts as inactive or inconclusive. Unless noted, % is scaled to controls: 0 for no effect and ±100 for the full control effect.
SMILES,HPGD inh,PNC inhibitor,15-hLO-2 inh,ALOX12 inhib,IMPase Li inh,IMPase cell inh
CN[C@@H]1NC(=O)c2ccccc2N1Cc1ccc(F)cc1,-3.5%,.,-8.7%[11.4 µM],1.4%[11.4 µM],-2.1%,.
N#Cc1c(-c2ccccc2)nc(SCC(=O)N(c2ccccc2)c2ccccc2)[nH]c1=O,28.2µM*,-26.7,.,-0.8%,-17.8%,-23.8
O=C(NCc1cccc(F)c1)c1noc2c1CCCC2,20µM*,?,-3.1%,7.4%,26.8%[38.3 µM],-0.7
COCCNC(=O)/C=C/c1c(Cl)cccc1Cl,12.6µM*,?,.,-4.0%,8.1%,.
CCCS(=O)(=O)N1CCC(C(=O)NC2CCCC(C)C2C)CC1 (stereo not given),-12.8%,-16.2,21.4%[11.4 µM],0.7%,11.0%[38.3 µM],2.7[1.84 µM]
CCCCCCCCCCCCC/C=C\[C@@H](O)[C@H](CO)NC(C)=O,-9.1%,.,19.7%,-1.6%,7.5%,-1.1
N#CC1=C(N)C(C#N)(C#N)C(c2ccncc2)C2CN(C(=O)OCc3ccccc3)CC=C12 (stereo not given),-8.9%,-118.9*,.,-0.6%,18.6%,?
c1ccc2sc(Nc3nc4cc5c(cc4s3)OCO5)nc2c1,?,-123.8*,.,1.1%,-10.9%,.
C=C1C(=O)OC2CC1C(OC(C)=O)CC(C)=CCCC(C)=CCC[C@@]2(C)O (stereo not given in full),-5.5%,.,6.8%,-0.3%,14.9%,.
CCN(CC)CCNC1=CC(=O)OC12CCCCC2,-1.2%,-24.9,.,-2.6%,6.9%,-2.4[0.369 µM]
CCC(Sc1nnc2c3ccccc3n(CC)c2n1)C(=O)Nc1ccc(NC(C)=O)cc1 (stereo not given),.,.,.,.,.,6.9
N#Cc1c(-c2ccccc2)nc(SCC(=O)Nc2ccccc2F)[nH]c1=O,15.8µM*,47.7,.,1.1%,10µM*,.
Cc1cc(C)cc(NC(=O)Cn2cc3c(n2)CCCCC3)c1,20µM*,-17.2,1.7%,-3.8%,22.1%[38.3 µM],0.7
O=C(Nc1nnc(C(F)(F)F)s1)c1ccc(Br)s1,.,.,.,.,-1.5%,.
Cc1cc(C)c2oc(-c3cccc(NC(=O)c4ccc(-c5cccc([N+](=O)[O-])c5)o4)c3)nc2c1,.,.,.,.,.,-3.4
COc1ccc(-n2nnc3c(SCc4ccccc4)ncnc32)cc1,15.8µM*,-15.0,3.2%,-3.8%,21.6%[38.3 µM],7.5
CCc1ccc(NC(=O)CSCCO)cc1,20µM*,31.5,.,-0.2%,-5.6%,.
O=C(C1CCC(CNc2c(N3CCCCC3)c(=O)c2=O)CC1)N1CCc2ccccc2C1 (stereo not given),0.562µM*,-26.7,-9.9%,9.3%,16.5%[38.3 µM],8.0
Cc1ccc(-c2nnc(Nc3ccc(Cl)cc3)c3ccccc23)cc1S(=O)(=O)N1CCOCC1,.,.,.,.,.,-11.3
COC(=O)Oc1nsnc1N1CCOCC1,14.1µM*,7.1,0.5%,-16.5%,0.5%[38.3 µM],-0.8
O=C(C1CCC(CNS(=O)(=O)c2cccc3cccnc23)CC1)N1CCCC1 (stereo not given),6.31µM*,?,.,-1.9%,7.0%,3.3
CCCCc1ccc(NC(=O)C(C)CC)cc1 (stereo not given),.,.,.,.,4.9%,.
C/C(=C\c1ccc(Cl)cc1)C(C)(C)C(=O)O,-6.8%,.,-1.6%[11.4 µM],2.4%[11.4 µM],-3.5%,.
CC(=O)c1c(C)n(-c2cccc(Cl)c2)c2ccc(OC(=O)c3ccccc3)cc12,.,.,.,.,.,-10.6
Nc1c(C(=O)N2CCCCC2)sc(=S)n1-c1ccccc1,3.16µM*,?,-12.7%,-5.6%,23.4%[38.3 µM],-6.0
O=[N+]([O-])c1ccc(C2=Nn3c(nnc3-c3ccc(Cl)cc3)SC2)o1,-9.9%,.,-8.2%[11.4 µM],-12.1%[11.4 µM],13.3%,.
COc1ccc2c(c1)O[C@H](c1ccc3c(c1)OCO3)[C@@H](OC(=O)Nc1ccc(C)c(Br)c1)C2=O,3.2%,.,.,.,11.7%,.
O=C(Oc1ccccc1)N1CCC2(CC1)CCN(c1ccccn1)CC2,-15.3%,.,21.2%,-13.8%,24.3%,.
O=C(O)[C@@H]1[C@@H]2C[C@H]([C@@H](Br)[C@H]2N2C(=O)CCC2=O)[C@@H]1C(=O)O,-6.6%,.,1.0%[11.4 µM],9.0%[11.4 µM],5.7%,.

# Screens: PubChem BioAssay, National Center for Advancing Translational Sciences (NCATS)
